# Compound activity deposited in PubChem BioAssay by The Scripps Research Institute Molecular Screening Center.
# hcDAF12 agonist = activators of H. contortus DAF-12 nuclear receptor | HEK293 hcDAF-12 lit1-tk-luc reporter, luminescence; 0% DMSO, 100% Δ7-dafachronic acid | activation, % at 6.8 µM | actives 1.4% (n = 370,000);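 active = activation above the mean of all tested compounds plus 3 SD, cut at about 5.5% in these data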;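 also: 100% = response to 3 µM Δ7-dafachronic acid high control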
# DAX1 inh-1 = blocks DAX1 repression of SF-1 activated StAR promoter. HEK293T StAR-luciferase reporter, SF-1/DAX-1 repression relief. inhibition, % at 6.8 µM. actives 1.1% (n = 370,000);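 active = inhibition above the mean over all tested compounds plus 3 SD, cut at about 3.6% in these data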;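 also: 0% = DAX-1 cells with DMSO and 100% = cells lacking DAX-1 with DMSO; higher inhibition means more luminescence from relief of DAX-1 repression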
# DAX1 inh-2 = inhibits human nuclear receptor DAX1; P51843; HEK293 Gal4-DAX1 luciferase reporter, luminescence; inhibition, % at 6.75 µM; actives 0.99% (n = 340,000);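 active = inhibition above the mean over all tested compounds plus 3 SD, cut at about 4.2% in these data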;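 also: 0% = DAX1-transfected cells with DMSO and 100% = empty-vector control cells with DMSO; inhibition shows as a rise in luminescence from relieved DAX1 repression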
# Target sequence (P51843 207-470 limits assumed): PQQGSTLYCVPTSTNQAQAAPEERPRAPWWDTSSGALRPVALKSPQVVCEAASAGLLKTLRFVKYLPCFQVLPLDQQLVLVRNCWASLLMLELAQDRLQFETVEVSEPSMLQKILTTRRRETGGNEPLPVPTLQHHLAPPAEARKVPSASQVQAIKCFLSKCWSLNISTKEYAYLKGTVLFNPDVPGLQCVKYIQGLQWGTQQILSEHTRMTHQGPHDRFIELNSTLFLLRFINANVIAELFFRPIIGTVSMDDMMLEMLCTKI
# ssDAF12 agonist = activates DAF-12 receptor from parasite S. stercoralis | HEK293 ssDAF-12/GRIP1 lit1-tk-luc reporter, luminescence; % of 3 µM dafachronic acid response | activation, % at 6.8 µM | actives 1% (n = 370,000) | AID 652126;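 active = activation above the mean over all tested compounds plus 3 SD, cut at about 0.9% in these data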;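 also: 0% = DMSO-only wells and 100% = 3 µM delta7-dafachronic acid wells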
# hgDAF-12 ag = hgDAF-12 agonism, primary luciferase screen; activation, % at 6.8 µM; actives 1.8% (n = 370,000); HEK293 GAL4-hgDAF12 UAS-luciferase reporter, agonist luminescence; normalized to butyrate control;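 active = activation above a cutoff set at the mean of all screened compounds plus 3 SD, cut at about 10% in these data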;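 also: 0% = DMSO wells and 100% = sodium butyrate wells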
# * = called active by the depositor; / = no result given. Hits are enriched below; roughly 4.1% of the tested compounds scored in any of these assays.
SMILES,hcDAF12 agonist,DAX1 inh-1,DAX1 inh-2,ssDAF12 agonist,hgDAF-12 ag
Cc1ccccc1N=C1Nc2ccccc2CS1,2,0,1,0,11*
CC1(C(=O)Nc2ccc(Cl)c(Cl)c2)CCN1Cc1cc2ccccc2o1 (stereo unspecified),1,3,/,-1,0
CC1CCCN(C(=S)Nc2ccc(Nc3ccccc3)cc2)C1 (stereo unspecified),1,2,/,1.3*,11*
Nc1c(C(=O)C2CC2)sc2nc(-c3ccccc3)cc(C(F)(F)F)c12,1,0,0,-1,-1
Cc1cccc(C)c1-n1nnnc1C1(C)CN(S(C)(=O)=O)CC(=O)N1Cc1ccc(F)cc1 (stereo unspecified),-2,-1,/,-1,0
COc1ccc(Cl)cc1NC(=O)Nc1ccc(Br)cn1,6.0*,0,0,1,3
c1csc(-c2noc(CN3CCOCC3)n2)c1,2,0,4.7*,-1,2
CC(C)N(CCn1cnc2c([nH]c3ccccc32)c1=O)C(C)C,6.1*,1,0,0,3
O=C(Nc1nc2ccc([N+](=O)[O-])cc2s1)c1c(F)cccc1F,-1,0,0,-1,-1
c1ccc(COc2ccc(OCCn3cncn3)cc2)cc1,4,3,1,0,13*
C=CCN(CC#CC1=CCCCC1)Cc1ccc(OC)cc1OC,-2,0,/,-2,2
Cc1cc(OCCN2CCOCC2)ccc1Cl,5,0,2,0,12*
Fc1cccc(/C=N/Nc2ccccn2)c1,2,2,2,0,2
CCCCN(C)C(=O)Cn1c(=O)oc2cc(S(=O)(=O)N3CC(C)CC(C)C3)ccc21 (stereo unspecified),-1,0,5.7*,-2,-2
Cc1ccc(-c2noc(Cn3nc(C(=O)O)c4ccccc4c3=O)n2)cc1,-1,0,2,-1,-2
CC(C)CN(C(=O)COC(=O)CCc1nc2ccccc2s1)c1c(N)n(Cc2ccccc2)c(=O)[nH]c1=O,2,3.7*,1,-1,1
C#CCOCCOCCOCCNc1nc(N2CCN(C(=O)[C@H](CCCCN)n3cc([C@@H](N)CC(N)=O)nn3)CC2)nc(N2CCN(C(=O)[C@H](CCCCN)n3cc([C@@H](N)CC(N)=O)nn3)CC2)n1,0,0,4.5*,-1,3
Cc1ccc(C(=O)N/N=C/c2c[nH]c3ccccc23)o1,6.4*,0,0,0,7
Cn1c(NCc2cccs2)nc2ccccc21,6.1*,1,2,1.7*,8
CC(=O)Nc1ccc2c(c1)[nH]c(=O)c1ccccc12,0,1,4.6*,-1,6
Cc1csc(NC(=O)Cn2nc(C)c([N+](=O)[O-])c2C)n1,1,0,3,2.9*,1
CC1CN/C(=C\C(=O)c2ccc(Cl)cc2)C(=O)N1 (stereo unspecified),5,4,1,1,12*
CCCN1CCC(=O)N(CCSc2ccccc2)CC1,3,1,4,0,11*
COc1cc(S(=O)(=O)n2ccc(C)n2)c(C)cc1C,0,-1,0,0,0
CC(C)Oc1ccc(-c2csc(N3CCC(C(N)=O)CC3)n2)cc1,-3,/,/,-1,11*
SMILES,hcDAF12 agonist,DAX1 inh-1,DAX1 inh-2,ssDAF12 agonist,hgDAF-12 ag
O=C(Nc1ccc(F)cc1)C(c1ccccc1)N1CCN(CC(=O)N2CCCC2)CC1 (stereo unspecified),-1,-1,1,-1,2
O=C(COc1ccc(Br)cc1Cl)c1ccc[nH]1,3,0,1,-1,13*
CC(=O)c1cccc(NC(=O)Nc2nc(C)cc(C)n2)c1,0,2,4.7*,0,-1
O=C(COC(=O)c1ccc(Cl)nc1)Nc1ccc2c(c1)CCC2,-1,1,0,-1,1
CC(C)(C)S(=O)N1C[C@H]2CC(=O)C(CCO)=C2[C@@H]1CCO (stereo partly specified),-1,2,/,0,1
O=C(Nc1ccc(C(O)(C(F)(F)F)C(F)(F)F)cc1)c1ccc(F)cc1F,-1,/,/,-1,8
COc1ccc(C)cc1Nc1nc(N)c2ccccc2n1,0,0,-3,-1,3
COc1ccc(-c2cc(C(=O)OCC(=O)NC3CC3)c3ccccc3n2)cc1,-1,-1,0,-1,2
Cc1ccc(F)c(S(=O)(=O)NC(=O)C2(C)CCN2C(=O)c2sccc2C)c1 (stereo unspecified),0,0,/,-1,-1
O=C(O)c1ccc(-n2c(-c3cc(C4CC4)[nH]n3)n[nH]c2=S)cc1,-1,1,4.6*,-1,-1
CC(=O)Nc1sc2c(c1-c1nc3ccccc3s1)CCN(C(C)=O)C2,6.2*,/,/,0,7
Cc1ccc(-c2noc(C3CCCN(C(=O)c4ccccc4Br)C3)n2)o1 (stereo unspecified),0,1,0,1.7*,1
O=[N+]([O-])c1ccc(S(=O)(=O)NCC2COc3ccccc3O2)cc1 (stereo unspecified),3,1,1,0,0
CCOC(=O)c1cnc(SCC(C)C)nc1N,2,3,2,0,11*
Cc1ccc(C(=O)Nc2cccc(-c3ccc(N4CCOCC4)nn3)c2)cc1,2,4.5*,1,0,5
Cc1ccc(-n2ncc3c(SCC(N)=O)ncnc32)cc1C,5,2,4.3*,0,8
Brc1ccc(-c2csc(N3CCCCCC3)n2)cc1,-3,0,2,-2,-1
Cn1c(C(=O)NCCCN2CCOCC2)cc2c(=O)n(C)c3ccccc3c21,-1,1,2,-1,-2
COc1cc(C(=O)C(=O)N2CCN(c3ccccc3)CC2)cc(OC)c1OC,-2,-3,/,-1,-1
COC(=O)c1cccc(N2C(=O)C[C@](Sc3ccc(OC)cc3)(C(=O)N3CCOCC3)[C@H]2c2ccc(OC)cc2)c1,-2,-1,/,-1,2
C=CCNc1ccc2c(c1)OC[C@@H](CC(C)C)NS2(=O)=O,0,1,/,-1,2
CC(CCc1ccccc1)NC(=O)c1ccc2nc(N3CCOCC3)sc2c1 (stereo unspecified),-1,0,1,-2,1
Cn1c2ccc(F)cc2c2nnc(SCCN3CCOCC3)nc21,6,1,2,1.1*,2
O=C(NCCc1nc2ccccc2n1CCOc1ccc2cccnc2c1)C1CCCCC1,0,/,/,-1,5
O=C(Nc1nc2ccc([N+](=O)[O-])cc2s1)C1CCCO1 (stereo unspecified),2,1,5.4*,0,6
CCc1nnc(NC(=O)c2nc(Cl)ccc2Cl)s1,2,1,0,-1,-1
O=C(/C=C\c1ccco1)c1ccc(NC(=O)c2ccco2)cc1,1,1,0,-1,11*
